Assay [1] relates to Human papillomavirus type 1a protein E7 (residues 44-93). Put plainly: small molecules binding HPV E7 44-93 – biochemical, small-molecule microarray, residues 44-93, 635 nm fluorescence, primary screen (AID 1108).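 Also: E7 fragment applied at 1 µg/mL in TBST for 1 h at 4 C; score combines spot fluorescence with its signal to noise ratio.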 The following applies: fluorescence 635 nm, higher = more signal.
Assay [2] can be described thus: hepatitis C replication reporter changes, two-sided – Huh7 cells, luciferase reporter, HCV replication inhibitor project, primary screen (AID 1109).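 Also: huh7 hepatoma cells harbouring a luciferase neomycin HCV replicon reporter; luciferase luminescence as measure of HCV replicon replication; test concentration not given here.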 The following applies: Huh7 HCV replicon luciferase reporter, 48 h; higher = more signal. (In general: In a reporter assay the amount or activity of a reporter protein is the signal.)
Assay [3] has as its target Left-right determination factor 2 (Homo sapiens) (UniProt O00292). Nature of the assay: small molecules binding LEFTY2 protein – biochemical, small-molecule microarray, 635 nm fluorescence scan, primary screen (AID 1110). To be noted: higher = more signal.
The target of assay [4] is Calmodulin-1 (Homo sapiens) (UniProt P0DP23). Nature of the assay: small molecules binding calmodulin-1 with EGTA – biochemical, small-molecule microarray, Cy5-labelled CALM1, profiling panel (AID 1111).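 Also: labelled calmodulin applied in Tris saline Tween buffer holding calcium plus EGTA and DTT.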 To be noted: Cy5-CALM1 binding fluorescence, higher = more signal.
Assay [5] has the same target. Nature of the assay: small molecules binding Ca-loaded calmodulin-1 – biochemical, small-molecule microarray, Cy5-labelled CALM1, plus calcium, artefact control for SMM control-protein annotation, profiling panel (AID 1112).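 Also: score merges spot fluorescence with signal to noise from triplicate slides.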 To be noted: Cy5-CALM1 binding fluorescence, higher = more signal.
Assay [6] is described as follows: probe aWnt5a binding to arrayed compounds – biochemical, biotinylated probe, 635/667 nm fluorescence, primary screen (AID 1113).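 Also: score merges 667 nm fluorescence intensity with signal-to-noise per printed feature.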 To be noted: small-molecule microarray, higher = more signal.
The nature of assay [7]: probe aShh binding to arrayed compounds – biochemical, biotinylated probe, 635/667 nm fluorescence, primary screen (AID 1114).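 Also: probe is biotin-labelled aShh protein from a stem cell growth factor screen; measures binding of labelled protein to compounds printed on the slide; score merges feature fluorescence at 667 nm with signal-to-noise.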 To be noted: small-molecule microarray, higher = more signal.
The nature of assay [8]: probe aNog binding to arrayed compounds – biochemical, biotinylated probe, 635/667 nm fluorescence, primary screen (AID 1115).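 Also: probe is biotinylated aNog protein used at 0.15 µg/mL for 1 h at 4 C; z-score combines 667 nm fluorescence of each spot with its signal to noise.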 To be noted: small-molecule microarray, higher = more signal.
Assay [9] has as its target Torsin-1A-interacting protein 1 (Homo sapiens) (UniProt Q5JTV8). Put plainly: compound microarray binding of lysate hLAP1 – cell lysate, small-molecule microarray, COS7 lysate, 635/667 nm fluorescence, primary screen (AID 1116). To be noted: 635 nm fluorescence, higher = more signal.
Assay [10] has as its target Alpha-bungarotoxin (Bungarus multicinctus) (UniProt P60615). Put plainly: compounds binding labelled alpha-BTX control protein – biochemical, small-molecule microarray, Alexa647 label, 635/667 nm fluorescence, artefact control for SMM control protein annotation, profiling panel (AID 1117). To be noted: alpha-BTX-A647 binding fluorescence, higher = more signal.

Chain of Torsin-1A-interacting protein 1 (Homo sapiens) (Q5JTV8 whole entry, looked up): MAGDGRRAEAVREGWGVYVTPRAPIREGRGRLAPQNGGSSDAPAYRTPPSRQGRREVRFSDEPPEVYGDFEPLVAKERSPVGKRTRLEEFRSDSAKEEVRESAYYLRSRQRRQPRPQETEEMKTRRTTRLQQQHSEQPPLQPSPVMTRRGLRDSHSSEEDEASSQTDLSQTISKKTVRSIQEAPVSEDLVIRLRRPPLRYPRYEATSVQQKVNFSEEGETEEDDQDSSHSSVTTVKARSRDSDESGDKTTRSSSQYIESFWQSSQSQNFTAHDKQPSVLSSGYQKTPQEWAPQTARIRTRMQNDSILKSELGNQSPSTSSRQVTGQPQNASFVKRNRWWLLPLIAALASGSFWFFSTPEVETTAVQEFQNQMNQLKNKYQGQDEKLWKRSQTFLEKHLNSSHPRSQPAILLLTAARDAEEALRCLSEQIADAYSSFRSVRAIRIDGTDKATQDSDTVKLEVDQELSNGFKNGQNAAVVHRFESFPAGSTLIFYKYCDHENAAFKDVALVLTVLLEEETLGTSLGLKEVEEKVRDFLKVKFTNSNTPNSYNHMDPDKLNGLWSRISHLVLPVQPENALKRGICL
Chain of Left-right determination factor 2 (Homo sapiens) (O00292 whole entry, looked up): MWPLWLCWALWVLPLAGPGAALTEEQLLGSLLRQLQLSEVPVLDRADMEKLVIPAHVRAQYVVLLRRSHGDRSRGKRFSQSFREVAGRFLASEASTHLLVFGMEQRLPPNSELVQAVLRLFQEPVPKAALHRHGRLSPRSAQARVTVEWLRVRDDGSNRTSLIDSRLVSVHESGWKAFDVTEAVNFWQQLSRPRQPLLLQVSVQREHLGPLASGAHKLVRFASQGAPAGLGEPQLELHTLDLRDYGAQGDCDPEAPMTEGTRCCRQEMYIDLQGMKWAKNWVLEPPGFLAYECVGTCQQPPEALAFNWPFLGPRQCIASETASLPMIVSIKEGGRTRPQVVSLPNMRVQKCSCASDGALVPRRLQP
Chain of Alpha-bungarotoxin (Bungarus multicinctus) (P60615 whole entry, looked up): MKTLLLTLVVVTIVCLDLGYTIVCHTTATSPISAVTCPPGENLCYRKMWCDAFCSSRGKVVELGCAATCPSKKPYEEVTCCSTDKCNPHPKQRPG

As to `CO[C@@H]1COC(=O)[C@@H]2CCCN2C(=O)[C@@H](C)COC(=O)CC=C[C@H]1C`, the composite z-score in [1] is 1.04; in assay [3] it was 0.861; in assay [4], -0.149; in [5] it was -0.439; in [6], -0.147; in assay [7], 0.284. Also, the composite z-score in assay [8] worked out at 0.0453; in [9] it was 0.378; in [10], 0.234. This compound yielded a z-score in assay [2] of -0.913.

For `CCOC(=O)CCN1C(=O)[C@H]2[C@H]3[C@H](O)[C@H](O)CC(=NNC(=O)OCc4ccccc4)[C@@H]3CC[C@H]2C1=O`, the composite z-score in assay [1] was 0.582; in assay [3], 0.929; in assay [4] it was 0.634; in [5] it was -0.0903; in assay [6], -0.0819; in assay [7] it was -0.0035. Moreover, the values for the composite z-score in [8], in assay [9] and in assay [10] were -0.147, 0.754 and 0.999, respectively. In [2], the z-score was -0.582.

As for `COC(=O)CC=C[C@@H](C)[C@@H](C=NOC[C@H]1O[C@H](c2ccccc2)C=C[C@@H]1Oc1ccc(OC)cc1)OC`, the composite z-score in assay [1] is -0.585; in [3] it was -0.255; in assay [4], -1.15; in [5], -1.27; in assay [6], -0.106; in assay [7], -0.243. In addition, the composite z-score was -0.44 in [8], -0.37 in assay [9] and -0.262 in assay [10]. The z-score in assay [2] is -1.7.

Consider `CC(C)CON=C1C[C@@H](O)[C@@H](O)[C@@H]2[C@@H]3C(=O)N(C4CCCCC4)C(=O)[C@@H]3CC[C@H]12`, for which the composite z-score in [1] is 1.2; in assay [3], 0.999; in [4], 1.27; in [5], -0.0361; in assay [6], -0.0731; in [7], -0.16. The composite z-score in [8] is 0.447; in assay [9], 0.792; in assay [10], 1.13. This compound gave a z-score in assay [2] of 0.0073.

For the compound `CO[C@H]1COC(=O)CCC[C@@H](C)[C@H](OC)COC(=O)[C@@H](C)NC(=O)CC=C[C@@H]1C`, the composite z-score in assay [1] was -1.44; in assay [3], 1.19; in [4], -0.654; in [5] it was -1.61; in assay [6] it was -0.117; in assay [7], 0.0483. The composite z-score in assay [8] was -0.0684; in [9], 0.992; in [10], -0.314. This compound displayed a z-score in [2] of -1.29.

Take `O=C(NN=C1C[C@@H](O)[C@@H](O)[C@@H]2[C@@H]3C(=O)N(Cc4ccccc4)C(=O)[C@@H]3CC[C@@H]12)OCc1ccccc1`: the composite z-score is -0.572 in [1]; 0.401 in assay [3]; -0.619 in [4]; -0.786 in [5]; -0.143 in assay [6]; -0.197 in assay [7]. Moreover, the composite z-score in assay [8] was -0.223; in assay [9], -0.0694; in assay [10], 0.0077. In assay [2], the z-score is 0.104.

As for `CCOC(=O)[C@H](Cc1ccccc1)NC(=O)CCC1CC(OC(=O)NCCc2ccc(F)cc2)CC2(CCCC(COC(=O)NCc3ccccc3)O2)O1` (stereo not given in full), the composite z-score in assay [1] is 1.29; in [3] it was 0.829; in assay [4], 0.774; in assay [5] it was -0.129; in assay [6], -0.157; in [7], 1.15. For the same compound, the composite z-score in assay [8] was -0.118; in assay [9], 0.601; in assay [10], 0.154. In addition, the z-score in [2] was -0.929.

For `CCOC(=O)[C@H](Cc1ccccc1)NC(=O)CCC1CC(OC(=O)NCc2cccc3ccccc23)CC2(CCCC(COC(=O)NCc3ccccc3)O2)O1` (stereo not given in full), the composite z-score in [1] is 0.836; in assay [3], 0.168; in assay [4] it was 0.507; in assay [5] it was -0.607; in assay [6], -0.2; in assay [7], -0.145. In addition, the figures for the composite z-score in [8], in assay [9] and in assay [10] were -0.144, -0.0849 and 0.713, respectively. In assay [2], this compound showed a z-score of -1.03.

For `CCC=CCCC(OC(=O)c1ccc(Br)cc1)C1=CCCCC1=O` (stereo not given), the composite z-score is 1.17 in [1]; 0.664 in assay [3]; -1.06 in assay [4]; -1.54 in [5]; -0.0512 in assay [6]; -0.124 in assay [7]. Moreover, the values for the composite z-score in assay [8], in assay [9] and in [10] were -0.198, 0.221 and 0.654, respectively. In assay [2], this compound displayed a z-score of -2.38.

On to `CCCCC#C[C@@H]1C=C[C@H](Oc2ccc(C(=O)OC)cc2)[C@@H](COC(=O)OCC)O1`, for which the composite z-score is 0.42 in assay [1]; 0.494 in assay [3]; -0.184 in assay [4]; -0.581 in assay [5]; -0.0735 in [6]; -0.2 in [7]. Further, the composite z-score came to 0.129 in [8], 1.19 in assay [9] and 0.807 in assay [10]. The same compound came in with a z-score in [2] of -3.22.

As to `CO[C@H]1COC(=O)[C@@H]2CCCN2C(=O)CC=C[C@@H](C)[C@H](OC)COC(=O)[C@@H](OCc2ccccc2)C=C[C@@H]1C`, the composite z-score was -0.556 in assay [1]; 1.04 in [3]; -0.584 in [4]; -1.15 in [5]; -0.0882 in assay [6]; -0.2 in assay [7]. Also, the composite z-score is -0.408 in assay [8], 0.0642 in assay [9] and -0.178 in [10]. The compound further gave a z-score in assay [2] of -0.389.

As for `CC(C)=CCCC(C)=CCON=C1C[C@@H](O)[C@@H](O)[C@@H]2[C@@H]3C(=O)N(C[C@@H]4CCCO4)C(=O)[C@@H]3CC[C@H]12`, the composite z-score in assay [1] is 1.11; in [3], 0.957; in assay [4], 0.0209; in assay [5] it was 0.228; in [6], -0.0783; in assay [7] it was 0.0952. Also, the composite z-score in [8] is -0.278; in assay [9], 0.986; in [10], 1.15. Moreover, in assay [2], the z-score is -0.0626.

In the case of `CO[C@H](C1CCCCC1)[C@H](C)C=CCC(=O)OCCCc1ccccc1`, the composite z-score in assay [1] is -0.743; in [3] it was 0.291; in [4], -0.376; in [5] it was -0.937; in assay [6] it was -0.0874; in [7], -0.366. Also, the composite z-score was -0.27 in assay [8], 0.099 in assay [9] and -0.051 in assay [10]. Also, in assay [2], the z-score was determined as 0.714.

With `COc1ccc(COC(=O)NN=C2C[C@@H](O)[C@@H](O)[C@@H]3[C@@H]4C(=O)N(C5CCCCC5)C(=O)[C@@H]4CC[C@H]23)cc1`, the composite z-score is -0.605 in [1]; -0.877 in assay [3]; 0.979 in [4]; -0.0278 in assay [5]; -0.243 in [6]; -0.315 in assay [7]. Also, the results for the composite z-score in [8], in assay [9] and in [10] were 0.051, 1.03 and 0.161, respectively. The z-score in assay [2] was -2.37.

`CO[C@H]1COC(=O)CCC[C@@H](C)[C@H](OC)COC(=O)[C@@H]2CCCN2C(=O)CC=C[C@@H]1C`: the composite z-score in assay [1] is -1.68; in [3], 1.18; in assay [4] it was -0.984; in assay [5], -1.72; in assay [6] it was -0.236; in assay [7], -0.0533. In addition, the composite z-score was -0.0553 in [8], 1.09 in assay [9] and 0.199 in assay [10]. Further, in [2], the z-score was -2.06.

With `COC(=O)CC=C[C@@H](C)[C@@H](C=NOC(C)CN1CCCc2nc(C)c(C)cc21)OC` (stereo not given in full), the composite z-score in assay [1] was 0.633; in assay [3], 0.517; in assay [4], 0.539; in [5], -0.733; in [6], 0.133; in assay [7] it was -0.223. Further, the values for the composite z-score in assay [8], in assay [9] and in [10] were -0.291, 0.106 and 1.43, respectively. For the same compound, in assay [2], the z-score was -0.256.

Turning to `CON=C[C@@H](C)[C@H](OCc1ccccc1)C(C)C`, the composite z-score in [1] was -0.933; in assay [3] it was 0.418; in assay [4] it was -0.442; in assay [5], -0.418; in assay [6] it was -0.0882; in assay [7], -0.419. For the same compound, the composite z-score in [8] was -0.204; in assay [9], 1.15; in assay [10] it was -0.11. Besides, the z-score in assay [2] was -0.131.

`CCOC(=O)[C@H](CC(C)C)NC(=O)CCC1CC(OC(=O)NCCc2ccc(F)cc2)CC2(CCCC(COC(=O)NCCC(C)C)O2)O1` (stereo not given in full): the composite z-score in assay [1] was 0.48; in [3] it was 0.344; in assay [4], 0.586; in assay [5] it was -0.216; in assay [6], -0.0383; in assay [7], -0.0733. Also, the values for the composite z-score in assay [8], in [9] and in assay [10] were -0.108, -0.0671 and 1.21, respectively. The same compound gave a z-score in assay [2] of 0.314.

Values taken from PubChem BioAssay.
